This note sets out measurements from PubChem BioAssay (EPA / NIEHS).

Structures are written as SMILES. Calls of active or inactive are those of the source. Rule for the calls: active = hit-call score of the fitted dose curve at least 0.9, where 1 is the maximum; inactive = score below 0.9.

One experiment in a line: BSK_3C_TissueFactor: BioMAP Diversity Plus: 3C Assay for Tissue Factor Biomarker Activity (AID 2282997). The following applies: BioMAP 3C HUVEC, tissue factor biomarker readout; actives raise or lower the signal. A digest of the protocol:
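Dosing of human umbilical vein endothelial cells preceded a 24 h incubation. Tissue Factor was then read by ELISA, with increases and decreases both scored relative to DMSO controls.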
For `O=C1CCCO1`, the result was inactive.
On the same count and under the same terms, the entry for `N#CC(Br)(Br)C(N)=O` is “inactive”.
The same measure, in the same setting: the result for `CC(C)(C)OOC(C)(C)CCC(C)(C)OOC(C)(C)C` reads “inactive”; that for `CC(O)CCO` (stereo unspecified), “inactive”.
Still for that read-out and setting: the entry for `Cc1ccc([N+](=O)[O-])cc1` is “inactive”; for `C1=Cc2cccc3cccc1c23` it is “inactive”.
Take `CCCCC(CC)COC(=O)c1ccc(C(=O)OCC(CC)CCCC)c(C(=O)OCC(CC)CCCC)c1` (stereo unspecified): the result was inactive.
On to `COC(=O)Nc1nc2ccccc2[nH]1`, for which the result was inactive.
With `Cc1ccc(N)c(N)c1`, the outcome was inactive.
The same measure, in the same setting: the result for `Clc1ccc(Cl)c(Cl)c1` reads “inactive”; that for `CC(C)(C)OOC(=O)c1ccccc1`, “inactive”.
Same read-out and setting: the entry for `CCN(CC)CCO` is “inactive”.
For the compound `C[N+](C)(C)CC1CO1` (stereo unspecified), the outcome was inactive.
Same read-out and setting: the result for `OCCOCCO` reads “inactive”.
Same read-out and setting: the entry for `OCCCBr` is “inactive”.
For `[O-][Cl+]O`, the outcome was inactive.
The same measure, in the same setting: the entry for `Nc1cc(Cl)cc(C(=O)O)c1Cl` is “inactive”.
Take `COc1cc(C=O)cc2c1[C@H](COC(N)=O)[C@]1(OC(C)=O)ON2C[C@H]2[C@@H]1N2C(C)=O`: the AC50 was 6.64 µM (active).
As to `COC(=O)c1ccccc1N`, the outcome was inactive.
On the same count and under the same terms, the entry for `O=Cc1ccco1` is “inactive”.
On the same count and under the same terms, the result for `Cc1ccc(N)cc1` reads “inactive”.
As to `ClC1=C(Cl)[C@]2(Cl)[C@H]3[C@H]([C@@H]4C=C[C@H]3C4)[C@@]1(Cl)C2(Cl)Cl`, the AC50 is 28.5 µM (active).
For `CCN(CC)N=O`, the result was inactive.
On the same count and under the same terms, the entry for `Cc1ccc(N=C=O)cc1N=C=O` is “inactive”.
With `c1ccc2c(c1)-c1cccc3cccc-2c13`, the AC50 was 0.669 µM (active).
In the case of `CCOc1cccc(C2(N3CCN(c4ccccc4)CC3)CCC(C)CC2)c1` (stereo unspecified), the outcome was inactive.
Same read-out and setting: the result for `CS(=O)(=O)NC(=O)c1cc(Oc2ccc(C(F)(F)F)cc2Cl)ccc1[N+](=O)[O-]` reads “inactive”; that for `CCC12COCN1COC2`, “inactive”.

The nature of a further experiment: BSK_3C_uPAR: BioMAP Diversity Plus: 3C Assay for Urokinase-type plasminogen activator receptor (uPAR) Biomarker Activity (AID 2282998). The following applies: BioMAP 3C HUVEC, uPAR biomarker ELISA; actives raise or lower the signal. The method, boiled down:
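HUVEC primary cells; 24 h post-dose; uPAR by ELISA; gain or loss of signal fitted bidirectionally vs DMSO baseline.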
`O=C1CCCO1`: the outcome was inactive.
The same measure, in the same setting: the result for `N#CC(Br)(Br)C(N)=O` reads “inactive”; that for `CC(C)(C)OOC(C)(C)CCC(C)(C)OOC(C)(C)C`, “inactive”; that for `CC(O)CCO` (stereo unspecified), “inactive”.
On the same count and under the same terms, the entry for `Cc1ccc([N+](=O)[O-])cc1` is “inactive”; for `C1=Cc2cccc3cccc1c23` it is “inactive”; for `CCCCC(CC)COC(=O)c1ccc(C(=O)OCC(CC)CCCC)c(C(=O)OCC(CC)CCCC)c1` (stereo unspecified) it is “inactive”.
As to `COC(=O)Nc1nc2ccccc2[nH]1`, the AC50 is 10.9 µM (active).
For `Cc1ccc(N)c(N)c1`, the outcome was inactive.
With `Clc1ccc(Cl)c(Cl)c1`, the outcome was inactive.
Take `CC(C)(C)OOC(=O)c1ccccc1`: the outcome was inactive.
Same read-out and setting: the entry for `CCN(CC)CCO` is “inactive”; for `C[N+](C)(C)CC1CO1` (stereo unspecified) it is “inactive”; for `OCCOCCO` it is “inactive”.
On the same count and under the same terms, the result for `OCCCBr` reads “inactive”.
Same read-out and setting: the entry for `[O-][Cl+]O` is “inactive”; for `Nc1cc(Cl)cc(C(=O)O)c1Cl` it is “inactive”.
As to `COc1cc(C=O)cc2c1[C@H](COC(N)=O)[C@]1(OC(C)=O)ON2C[C@H]2[C@@H]1N2C(C)=O`, the AC50 is 11.6 µM (active).
As for `COC(=O)c1ccccc1N`, the result was inactive.
Same read-out and setting: the result for `O=Cc1ccco1` reads “inactive”; that for `Cc1ccc(N)cc1`, “inactive”.
Take `ClC1=C(Cl)[C@]2(Cl)[C@H]3[C@H]([C@@H]4C=C[C@H]3C4)[C@@]1(Cl)C2(Cl)Cl`: the AC50 is 16.1 µM (active).
With `CCN(CC)N=O`, the result was inactive.
Still for that read-out and setting: the entry for `Cc1ccc(N=C=O)cc1N=C=O` is “inactive”; for `c1ccc2c(c1)-c1cccc3cccc-2c13` it is “inactive”; for `CCOc1cccc(C2(N3CCN(c4ccccc4)CC3)CCC(C)CC2)c1` (stereo unspecified) it is “inactive”.
Consider `CS(=O)(=O)NC(=O)c1cc(Oc2ccc(C(F)(F)F)cc2Cl)ccc1[N+](=O)[O-]`, for which the AC50 was 28.6 µM (active).
`CCC12COCN1COC2`: the result was inactive.
